The record followed here is PubChem BioAssay (NCATS).

The structures appear in SMILES notation. Results filed as inconclusive are left out. Entries that show only a call come without a potency. Unmarked numbers belong to inactive results. Activity calls are given as the source filed them. The call rests on the fitted dose curve; in most records, active means well fitted cell-killing curve with a large enough effect; inconclusive means small, poorly fitted or top-dose-only effect, or effect the other way; inactive means flat fitted curve, though single readings scatter.

For one test, the system named is HeLa. The experiment in a line: Primary qHTS to identify gynecologic anti-cancer compounds using libraries of approved drugs and bioactive compounds (AID 1345084). Further: nearly all actives have a fitted effect of over 55% in size. The note with it: Gynecologic cancer cell panel viability, ATPlite luminescence, 48 h; series mostly up to 57.5 µM. The method in brief:
(§1)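 In this quantitative HTS, cell killing is estimated from loss of ATP-dependent luciferase light. Cells see five compound concentrations over a 48 h exposure.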
On the technique in general: In qHTS, concentration-response curves come from the screen itself.
Take `CC1(C)SC2C(NC(=O)[C@H](NC(=O)N3CCNC3=O)c3ccccc3)C(=O)N2C1C(=O)O` (some centres undefined): the Potency result was “inactive”.

Regarding `CC1(C)SC2C(NC(=O)[C@H](C(=O)O)c3ccsc3)C(=O)N2C1C(=O)O` (some centres undefined), the Potency result was “inactive”.

Take `COc1ccc(-c2nc(-c3cc(C(F)(F)F)cc(C(F)(F)F)c3)n(Cc3ccc(C(N)=O)cc3)c2-c2ccc(OC)cc2)cc1`: the Potency result is “inactive”.

On to `Fc1ccccc1CNCc1ccc(-c2ccnc3[nH]ccc23)cc1`, for which the Potency result was “inactive”.

On to `CCCCc1nc(C)c(CC(=S)N(C)C)c(=O)n1Cc1ccc(-c2ccccc2-c2nn[nH]n2)cc1`, for which the Potency entry is “inactive”.

On to `CO[C@@H]1[C@@H](O[C@H]2O[C@@H](C)[C@H](O[C@@H]3C[C@](C)(O)[C@H](O)[C@@H](C)O3)[C@@H](N(C)C)[C@@H]2O)[C@@H](CC=O)C[C@@H](C)[C@@H](O[C@H]2CC[C@H](N(C)C)[C@H](C)O2)/C=C/C=C/C[C@@H](C)OC(=O)C[C@H]1O`, for which the Potency entry is “inactive”.

Consider `CNc1nc(-c2ccc3c(N)n[nH]c3c2)cc(N2CC(C(=O)NC3CCCCC3)CCC2C)n1` (centres undefined), for which the Potency result was “inactive”.

With `CNc1cc(OC)c(C(=O)N[C@@H]2CCN(Cc3ccccc3)[C@@H]2C)cc1Cl`, the Potency result is “inactive”.

Consider `CN([C@H]1c2cc(OCCCC(F)(F)F)ccc2OC(C)(C)[C@@H]1O)S(C)(=O)=O`, for which the Potency result is “inactive”.

In the case of `CCOC(=O)CCC(=O)O[C@H]1[C@H](O[C@@H]2[C@@H](C)[C@H](O[C@H]3C[C@@](C)(OC)[C@@H](O)[C@H](C)O3)[C@@H](C)C(=O)O[C@H](CC)[C@@](C)(O)[C@H](O)[C@@H](C)C(=O)[C@H](C)CC2(C)O)O[C@H](C)C[C@@H]1N(C)C` (some centres undefined), the Potency result is “inactive”.

On to `COc1cc(-c2cc(-c3cccc(O)c3)cnc2N)cc(OC)c1OC`, for which the Potency entry is “inactive”.

For `C=C1C(=O)O[C@@H]2C[C@@H](C)[C@]34C[C@]5(C(=O)O[C@H]6CC(C)=C([C@H](C)CCCO)[C@H](OC(=O)C(C)CC)[C@H]65)[C@@H](C(C)=C3C[C@@H]12)[C@H]4OC(C)=O` (some centres undefined), the Potency result is “inactive”.

On to `CN(C)CC(=O)Nc1ccc2[nH]c(=O)c3ccccc3c2c1`, for which the Potency result was “inactive”.

As for `CC(CCC1(O)OC2CC3C4CC=C5CC(O[C@@H]6O[C@H](CO)[C@@H](O[C@@H]7O[C@H](CO)[C@@H](O)[C@H](O)[C@H]7O)[C@H](O)[C@H]6O[C@@H]6O[C@@H](C)[C@H](O)[C@@H](O)[C@H]6O)CCC5(C)C4CCC3(C)C2C1C)CO[C@@H]1O[C@H](CO)[C@@H](O)[C@H](O)[C@H]1O` (some centres undefined), the activity change, negative = cytotoxicity is -13.3% [at 11.6 µM].

As to `C[C@@H](CN1CCC(n2c(=O)[nH]c3cc(Cl)ccc32)CC1)NC(=O)c1ccc2ccccc2c1`, the Potency result is “inactive”.

As to `CC(C)c1ccc(NC(=O)C(c2ccccc2)N(C)C(=O)Cc2c[nH]c3ccccc23)cc1` (centres undefined), the Potency entry is “inactive”.

In the case of `CCCCC(=O)N(Cc1ccc(-c2ccccc2-c2nn[nH]n2)cc1)C(C(=O)O)C(C)C` (centres undefined), the Potency result is “inactive”.

Take `CCCCc1nc(Cl)c(CO)n1Cc1ccc(-c2ccccc2-c2nnn[nH]2)cc1`: the Potency entry was “inactive”.

In the case of `COc1ccc2c(c1)CN(C(=O)CCN1CCC(Cc3ccccc3)CC1)CCS2`, the Potency result is “inactive”.

For `C=C1C(=O)O[C@@H]2[C@H]1[C@H](O)C[C@]1(C)[C@@H](O)CC=C(C)[C@@H]21`, the Potency result is “inactive”.

Consider `CCNC(=O)[C@@H]1CCCN1C(=O)[C@H](CCCN=C(N)N)NC(=O)[C@H](CC(C)C)NC(=O)[C@@H](CC(C)C)NC(=O)[C@H](Cc1ccc(O)cc1)NC(=O)[C@H](CO)NC(=O)[C@H](Cc1c[nH]c2ccccc12)NC(=O)[C@H](Cc1cnc[nH]1)NC(=O)[C@@H]1CCC(=O)N1`, for which the Potency result was “inactive”.

Take `COc1ccc(C2(CNC(=O)[C@](C)(Cc3c[nH]c4ccccc34)NC(=O)Nc3ccc([N+](=O)[O-])cc3)CCCCC2)nc1`: the Potency entry was “inactive”.

For `CCN(CC)Cc1cccc(/C=C/c2nc3ccc(F)cc3c(=O)n2-c2ccccc2Cl)n1`, the Potency entry was “inactive”.

Regarding `C=C(C(=O)O)C1CC2=C(C)C(=O)CC2C(C)CC1O` (centres undefined), the Potency result was “inactive”.

The subject of another test is Hek293T. The description is as above. As to conditions: Gynecologic cancer cell panel viability, ATPlite luminescence, 48 h, control line for the selectivity index; series mostly up to 57.5 µM. The method in brief:
as §1
(ATP-based viability assays read luminescence as a measure of living cells.)
For the compound `Nc1ccc(N)c([N+](=O)[O-])c1`, the Potency entry is “inactive”.

As for `CC(C)n1cnc2c(Nc3cccc(Cl)c3)nc(NCCO)nc21`, the Potency entry was “inactive”.

Regarding `COc1ccc(-c2c(C)c(C(=O)NN3CCCCC3)nn2-c2ccc(Cl)cc2Cl)cc1`, the Potency entry is “inactive”.

For the compound `O=C(CC1NCCC[C@H]1O)Cn1cnc2cc(Br)c(Cl)cc2c1=O` (some centres undefined), the Potency entry was “inactive”.

For the compound `Cc1c(C(=O)NCCCO)cnn1-c1nc(-c2cccc(C(F)(F)F)c2)cs1`, the Potency entry is “inactive”.

As to `COc1cccc(NC[C@@H](O)Cn2c3ccc(Br)cc3c3cc(Br)ccc32)c1`, the Potency entry was “inactive”.

Turning to `C[C@@H](O[C@H]1OCCN(Cc2n[nH]nc2CN(C)C)[C@H]1c1ccc(F)cc1)c1cc(C(F)(F)F)cc(C(F)(F)F)c1`, the Potency entry was “inactive”.

`CCC(=O)Nc1cccc(Oc2nc(Nc3ccc(N4CCN(C)CC4)cc3OC)ncc2Cl)c1`: the Potency result was “inactive”.

With `COc1cc2nc(-c3cc(F)ccc3O)nc(N[C@@H]3CNC[C@H]3C(C)(C)O)c2cc1OC`, the Potency entry was “inactive”.

Consider `Cc1cc(CN)cc(C)c1NC(=O)c1ccc(-c2cc(Cl)ccc2Cl)o1`, for which the Potency result is “inactive”.

Take `c1ccc(-c2cnc(Nc3ccc(OCCN4CCCC4)cc3)s2)cc1`: the Potency result was “inactive”.

Turning to `CC1(C)SC2C(NC(=O)[C@H](NC(=O)N3CCNC3=O)c3ccccc3)C(=O)N2C1C(=O)O` (some centres undefined), the Potency entry was “inactive”.

Regarding `CC1(C)SC2C(NC(=O)[C@H](C(=O)O)c3ccsc3)C(=O)N2C1C(=O)O` (some centres undefined), the Potency entry was “inactive”.

Turning to `Fc1ccccc1CNCc1ccc(-c2ccnc3[nH]ccc23)cc1`, the Potency entry is “inactive”.

With `CCCCc1nc(C)c(CC(=S)N(C)C)c(=O)n1Cc1ccc(-c2ccccc2-c2nn[nH]n2)cc1`, the Potency result is “inactive”.

Regarding `CO[C@@H]1[C@@H](O[C@H]2O[C@@H](C)[C@H](O[C@@H]3C[C@](C)(O)[C@H](O)[C@@H](C)O3)[C@@H](N(C)C)[C@@H]2O)[C@@H](CC=O)C[C@@H](C)[C@@H](O[C@H]2CC[C@H](N(C)C)[C@H](C)O2)/C=C/C=C/C[C@@H](C)OC(=O)C[C@H]1O`, the Potency entry was “inactive”.

Regarding `CNc1cc(OC)c(C(=O)N[C@@H]2CCN(Cc3ccccc3)[C@@H]2C)cc1Cl`, the Potency entry is “inactive”.

For the compound `CN([C@H]1c2cc(OCCCC(F)(F)F)ccc2OC(C)(C)[C@@H]1O)S(C)(=O)=O`, the Potency entry was “inactive”.

Turning to `CCOC(=O)CCC(=O)O[C@H]1[C@H](O[C@@H]2[C@@H](C)[C@H](O[C@H]3C[C@@](C)(OC)[C@@H](O)[C@H](C)O3)[C@@H](C)C(=O)O[C@H](CC)[C@@](C)(O)[C@H](O)[C@@H](C)C(=O)[C@H](C)CC2(C)O)O[C@H](C)C[C@@H]1N(C)C` (some centres undefined), the Potency result is “inactive”.

Take `COc1cc(-c2cc(-c3cccc(O)c3)cnc2N)cc(OC)c1OC`: the Potency result was “inactive”.

Consider `CC(CCC1(O)OC2CC3C4CC=C5CC(O[C@@H]6O[C@H](CO)[C@@H](O[C@@H]7O[C@H](CO)[C@@H](O)[C@H](O)[C@H]7O)[C@H](O)[C@H]6O[C@@H]6O[C@@H](C)[C@H](O)[C@@H](O)[C@H]6O)CCC5(C)C4CCC3(C)C2C1C)CO[C@@H]1O[C@H](CO)[C@@H](O)[C@H](O)[C@H]1O` (some centres undefined), for which the activity change, negative = cytotoxicity is 1.54% [at 11.6 µM].

As to `C[C@@H](CN1CCC(n2c(=O)[nH]c3cc(Cl)ccc32)CC1)NC(=O)c1ccc2ccccc2c1`, the Potency result was “inactive”.

Consider `CC(C)c1ccc(NC(=O)C(c2ccccc2)N(C)C(=O)Cc2c[nH]c3ccccc23)cc1` (centres undefined), for which the Potency entry was “inactive”.

As to `CCCCC(=O)N(Cc1ccc(-c2ccccc2-c2nn[nH]n2)cc1)C(C(=O)O)C(C)C` (centres undefined), the Potency result was “inactive”.

On to `CCCCc1nc(Cl)c(CO)n1Cc1ccc(-c2ccccc2-c2nnn[nH]2)cc1`, for which the Potency entry is “inactive”.

As to `COc1ccc2c(c1)CN(C(=O)CCN1CCC(Cc3ccccc3)CC1)CCS2`, the Potency entry was “inactive”.

With `C=C1C(=O)O[C@@H]2[C@H]1[C@H](O)C[C@]1(C)[C@@H](O)CC=C(C)[C@@H]21`, the Potency entry is “inactive”.

In the case of `CCNC(=O)[C@@H]1CCCN1C(=O)[C@H](CCCN=C(N)N)NC(=O)[C@H](CC(C)C)NC(=O)[C@@H](CC(C)C)NC(=O)[C@H](Cc1ccc(O)cc1)NC(=O)[C@H](CO)NC(=O)[C@H](Cc1c[nH]c2ccccc12)NC(=O)[C@H](Cc1cnc[nH]1)NC(=O)[C@@H]1CCC(=O)N1`, the Potency result is “inactive”.

As for `COc1ccc(C2(CNC(=O)[C@](C)(Cc3c[nH]c4ccccc34)NC(=O)Nc3ccc([N+](=O)[O-])cc3)CCCCC2)nc1`, the Potency entry was “inactive”.

As to `CCN(CC)Cc1cccc(/C=C/c2nc3ccc(F)cc3c(=O)n2-c2ccccc2Cl)n1`, the Potency result is “inactive”.
